# Hit rate of the full screen: of about 310,000 compounds, about 14,000 (4.5%) showed an effect of 50% or more. Effects have a minus sign here. This is one part of a sample in which strong results are shown more often than they occur.
# Target: human ether-à-go-go-related gene (hERG) potassium channel (human, UniProt Q12809)
# Test: primary screen, population patch clamp on CHO cells stably expressing hERG; higher = less effect of the substance
# 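Further: peak tail current of the secondary pulse compared with the same well before compound.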
# human ether-à-go-go-related gene (hERG) potassium channel, sequence (Q12809 whole entry, looked up): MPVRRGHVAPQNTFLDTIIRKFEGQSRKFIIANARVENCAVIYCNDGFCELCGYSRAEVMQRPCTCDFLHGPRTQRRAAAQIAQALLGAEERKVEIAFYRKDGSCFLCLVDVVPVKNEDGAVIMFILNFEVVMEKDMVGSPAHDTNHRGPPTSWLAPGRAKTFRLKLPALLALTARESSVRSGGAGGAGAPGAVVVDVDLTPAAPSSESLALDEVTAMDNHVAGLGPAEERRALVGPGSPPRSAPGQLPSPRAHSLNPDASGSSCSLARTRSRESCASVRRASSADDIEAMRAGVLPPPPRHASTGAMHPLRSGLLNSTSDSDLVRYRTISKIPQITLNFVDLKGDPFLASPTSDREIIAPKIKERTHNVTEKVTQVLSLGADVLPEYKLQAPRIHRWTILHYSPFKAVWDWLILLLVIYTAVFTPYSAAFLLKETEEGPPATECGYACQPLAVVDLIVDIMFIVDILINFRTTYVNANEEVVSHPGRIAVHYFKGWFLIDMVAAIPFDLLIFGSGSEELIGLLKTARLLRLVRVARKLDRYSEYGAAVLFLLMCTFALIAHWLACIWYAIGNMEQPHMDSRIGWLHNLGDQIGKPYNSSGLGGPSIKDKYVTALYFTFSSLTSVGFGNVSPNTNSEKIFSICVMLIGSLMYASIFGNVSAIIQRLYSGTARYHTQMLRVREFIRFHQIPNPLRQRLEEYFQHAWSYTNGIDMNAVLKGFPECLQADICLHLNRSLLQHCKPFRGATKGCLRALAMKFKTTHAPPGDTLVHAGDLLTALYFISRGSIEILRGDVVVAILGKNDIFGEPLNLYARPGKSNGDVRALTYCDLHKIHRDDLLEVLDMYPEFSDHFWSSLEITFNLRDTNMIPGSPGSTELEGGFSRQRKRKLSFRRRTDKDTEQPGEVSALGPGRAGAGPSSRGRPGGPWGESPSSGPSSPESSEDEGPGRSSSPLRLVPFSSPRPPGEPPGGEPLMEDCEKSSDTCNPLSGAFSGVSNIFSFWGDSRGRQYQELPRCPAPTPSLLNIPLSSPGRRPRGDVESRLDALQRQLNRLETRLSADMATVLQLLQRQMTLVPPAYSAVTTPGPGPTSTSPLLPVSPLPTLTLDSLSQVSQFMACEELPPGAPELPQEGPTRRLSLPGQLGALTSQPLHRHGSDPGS
row,SMILES,"hERG current change (%, negative = inhibition) at 10uM [%]"
1,Cc1ccc(CN2CCN(c3cccc4[nH]ccc34)CC2)cc1,-60.4
2,Cn1nc(C(=O)NCCCN2CCCCC2)c2c1-c1ccccc1SC2,-66
3,COc1ccc([N+](=O)[O-])cc1NS(=O)(=O)c1ccccc1,8.94
4,COc1ccc(C(=O)C[n+]2ccc3c(c2)nc(-c2cc(OC)c(OC)cc2OC)n3C)cc1.[Br-],6.93
5,Cc1cc(C)cc(NC(=O)C(NCC2CCCO2)c2ccccc2)c1.O=C(O)C(=O)O (centres unmarked),-35.5
6,COc1ccc(CN2CCN(Cc3ccc(OC)c(OC)c3OC)CC2)cc1.O=C(O)C(=O)O,-41.3
7,Cc1cc(N/N=C/c2ccccc2F)c2ccccc2n1,9.06
8,O=C(CN1CCN(S(=O)(=O)c2ccc(F)cc2)CC1)Nc1ccc(F)cc1F,-60.3
9,CC1(C)Cc2c(cnn2-c2cccc(F)c2)C(NC(=O)Cn2cccn2)C1 (centres unmarked),-11.5
10,O=C(c1ccccc1)N(Cc1cccs1)C1CCS(=O)(=O)C1 (centres unmarked),12
11,NC(=O)CC(NC(=O)c1ccccc1)c1ccc(N2CCN(c3ccccc3)CC2)c([N+](=O)[O-])c1 (centres unmarked),1.33
12,CCN1CCN(c2nc3c(c(=O)n(C)c(=O)n3C)n2CCSc2ncccn2)CC1,3.51
13,COc1ccc(SC[C@H](Cc2ccccc2)N2CCN(CCc3ccccc3)CCC2=O)cc1,-74.6
14,Cc1ccc(S(=O)(=O)NCC(c2cccnc2)N2CCOCC2)cc1 (centres unmarked),5.12
15,COC(=O)c1ccc(CN2CCC(CO)(CCOc3ccccc3)CC2)cc1,-80.1
16,Nc1nc(CSc2ncccn2)nc(Nc2ccccc2)n1,1.55
17,Cc1ccc(CC(=O)N2CCN(Cc3ccccc3)CC2)cc1,4.07
18,Cc1ccc(CNC(=O)c2ccc(N3CCC4(CC3)CC(c3ccccc3)=NO4)c(NC(=O)c3ccco3)c2)cc1,6.09
19,Cc1cc(C(=O)N/N=C/c2cc([N+](=O)[O-])ccc2O)c2ccccc2n1,6.35
20,Cc1cc(Cl)ccc1NC(=O)CN1C(=O)NC2(CCCc3ccccc32)C1=O (centres unmarked),-1.38

row,SMILES,"hERG current change (%, negative = inhibition) at 10uM [%]"
1,COc1ccccc1C(=O)NCCSCc1ccccc1Cl,-15.4
2,O=C(COc1ccc(-n2ccnc2)cc1)Nc1cccc(Cl)c1,-38.9
3,CCC1CCCCN1CCCNC(=O)c1cn(C)c2ccc(S(=O)(=O)N(C)C3CCCCC3)cc2c1=O (centres unmarked),-62.8
4,O=C(NCCCN1CCCC1=O)[C@H](CSCc1ccccc1)N1Cc2ccccc2C1=O,1.78
5,CNC(=O)C(=O)NCCN1CCN(C(=O)c2ccc([N+](=O)[O-])cc2)CC1,-39.6
6,Cc1ccc(NC(=O)N2CCc3ccccc3C2)cc1C,15.2
7,CCOc1ccc(CCNc2nc3c(c(=O)n(C)c(=O)n3C)n2CC)cc1OCC,3.1
8,O=C(NC1CCCCC1)NC1C2CC3CC(C2)CC1C3 (centres unmarked),-6.14
9,CCOc1ccccc1C(=O)OCC(=O)NCC1CCCCC1,-7.31
10,COc1cccc(NC(=S)N/N=C2\CC(C)(C)Oc3ccc(O)cc32)c1,3.3
11,CC(C)NC(=S)N/N=C1\CCCCc2ccccc21,-21.1
12,COc1ccc(CNC(=O)CCc2nc3cc(S(=O)(=O)N(C)C)ccc3n2C)cc1OC,14.3
13,CN1CCN(C(=O)c2ccccc2NC(=O)c2ccc(C(C)(C)C)cc2)CC1,-9.21
14,Cc1ccc2c(c1)N(C(=O)CCC(=O)NCCCN1CCOCC1)CCO2,5.17
15,COC(=O)CSc1[nH]c2ccccc2c1[N+](=O)[O-],7.33
16,Cc1ccc(C(=O)/C=C/c2ccc(-c3ccccc3[N+](=O)[O-])o2)cc1,12.5
17,O=C(c1ccc(Cl)cc1)C1CCN(C(=O)c2ccccc2)CC1,-34.3
18,CCOc1cc(Cl)c(S(=O)(=O)NCCCn2ccnc2)cc1Cl,-48.9
19,Clc1c(CSc2nc3ccccc3o2)nc2ccccn12,-20.4
20,CC1CCN(CCCCOc2ccc([N+](=O)[O-])cc2)CC1,-74.7

row,SMILES,"hERG current change (%, negative = inhibition) at 10uM [%]"
1,CCC(=O)c1c[nH]c(C(=O)NCCCn2ccnc2)c1,9.18
2,COc1cc(C(=O)OC(C)C(=O)NC(=O)NC2CCCCC2)ccc1OC(F)F (centres unmarked),-51.2
3,CC1CN(C2=NC(=O)/C(=C/c3ccncc3)S2)CC(C)O1 (centres unmarked),-14.5
4,COc1ccc(NC(=O)CSc2nc(=O)n(CCN3CCOCC3)c3c2CCC3)cc1,0.105
5,COc1ccc2occ(C(=O)c3ccc(N)cc3)c2c1,2.02
6,O=C(NCc1ccccc1CN1CCCC1)c1cccc(S(=O)(=O)Nc2ccc(F)cc2)c1,-75.2
7,Cn1cnnc1Sc1cc(N2CCN(S(=O)(=O)c3ccc(Cl)c(Cl)c3)CC2)ccc1[N+](=O)[O-],-10.6
8,COC(=O)c1cccc(NC(=O)CCNC(=O)c2ccco2)c1,18.8
9,O=c1c2cc(N3CCOCC3)ccc2[nH]c(=S)n1Cc1ccco1,-25.1
10,CC1CCC/C(=N\NC(=S)Nc2ccccc2)C1 (centres unmarked),7.36
11,Cc1cc(C)c2nc(N3CCCN(C(=O)c4cnccn4)CC3)c(C#N)cc2c1,-38.5
12,Cc1nn(C)c(C)c1NC(=O)c1cnn2c(C(F)F)cc(-c3ccccc3)nc12,40.4
13,CCOC(=O)c1c(CN2CCC(C)CC2)oc2ccc(OC)cc12,-51.2
14,COc1ccc(/C=N/Nc2nc(-c3cccnc3)nc3ccccc23)cc1OC,-22.2
15,CC(C)c1ccc(N2CC(C(=O)Nc3nccs3)CC2=O)cc1 (centres unmarked),1.98
16,CC(=O)N1CCN(c2ccccc2NC(=O)c2cc(Br)ccc2Cl)CC1,-66.6
17,CC(=O)n1cc([C@H]2C=C(C(=O)N3CCN(Cc4ccc5c(c4)OCO5)CC3)O[C@@H](OCCCCO)C2)c2ccccc21,-32.7
18,O=C(CN1CCN(S(=O)(=O)c2ccc(F)cc2)CC1)Nc1ccc2c(c1)OCCO2,-10.9
19,O=c1cc(CN2CCN(S(=O)(=O)/C=C/c3ccccc3)CC2)c2ccc(O)cc2o1,-76.8
